Compounds without any hit were thinned out: in the full panel of roughly 83,000, 20% have a hit.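 Compound tested at a single concentration for 48 hours in 96-well plates; a percent growth value below 10 was scored as active.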 Unmarked numbers belong to inactive results. Activity calls are given as the source filed them.
Each compound was assayed on NCI-H460 lung (assay: NCI-60 one-dose screen, 48 h (100 = growth as untreated, 0 = no growth, -100 = all killed)). Settings: 10 µM unless noted.
`O=c1ccc(Cn2c(C(F)(F)F)cc3c(Cl)ncnc32)c[nH]1` was tested, and the growth was 32.5%. `CC[C@]12C=CCN3CC[C@]4(C(=C(C(=O)OC)C1)Nc1cc(OC)c([C@@H]5[C@H]6O[C@H]6[C@@]6(CC)CC(C(=O)OC)=C7Nc8cc(O)ccc8[C@@]78CCN5[C@@H]68)cc14)[C@@H]32` was tested, and the growth was -68.4% (active). For `COc1ccc2[nH]cc(-c3cc4nc(-c5cn(C)c6ncccc56)cc(N)n4n3)c2c1`, the growth was -58.3% (active). `COc1ccc2[nH]c(=O)cc(-n3ncc(C(=O)/C=C/c4cc(OC)c(OC)c(OC)c4)c3C)c2c1` was tested, and the growth was -30.4% (active). In the case of `COc1ccc(/C=C/c2nc3ccccc3n3c(-c4cccc([N+](=O)[O-])c4)nnc23)cc1`, the growth was -35.6% (active). For `O=C(Nc1ccc(Cl)c(C(F)(F)F)c1)N1CCN(c2cc(-c3cn(-c4ccccc4)nc3-c3cccc(O)c3)ccn2)CC1`, the growth was 7.84% (active). `O=C1Nc2ccccc2/C1=C/C(=O)c1cc2ccccc2oc1=O` was tested, and the growth was 108%. For `CN1CCN(C(=O)Oc2cc3c(c4ccccc24)[C@H](CCl)CN3C(=O)c2cc3cc(OCCCN4CCC4)ccc3[nH]2)[C@H]2CSSC[C@H]21`, the growth was 0.951% (active). `NS(=O)(=O)c1ccc(Nc2nc(N/N=C/c3cc(Br)c(O)c(Br)c3)nc(Nc3ccccc3)n2)cc1` showed a growth of 99.8%. With `COc1ccc2c(c1)C(Sc1ccc(Cl)cc1)c1c(nc(N)c(C#N)c1N)O2` (stereo unspecified) the growth was 63.2%. With `CS(=O)(=O)Nc1cccc(-n2c(COc3ccc(OC(F)(F)F)cc3)nc3ccccc32)c1` the growth was 110%.

Source: PubChem BioAssay (NCI)
